In PubChem BioAssay AID504329 (Southern Research Specialized Biocontainment Screening …, 2011):
Several values for one entry are separate records, joined by “and”; a condition that tells them apart may be missing. Equal values may be shown once. About 1,000 (0.29%) of roughly 340,000 compounds were called active. These entries were drawn from the full list. Entries with a potency or affinity are not part of this list. Unmarked numbers belong to inactive results. Cut-off read from the data, not from the text of the source: inconclusive = inhibition above about 27% without an active follow-up result; inactive = below that.

assay: NS1A inhibition, H1N1 influenza, cell based functional assay (AID 504329); conditions: percent inhibition, at 12.5 µM, stronger effect = higher value

First: CN(C)C(=O)CCc1ccc2c3c([nH]c2c1)[C@]1(C)[C@@H](C(=O)N2CCCCC2)C[C@H](CC(=O)NCCN2CCOCC2)C(=O)N1CC3
Second: O=C(CSc1nc(=O)n(CCCN2CCOCC2)c2c1CCC2)Nc1ccc(F)cc1F
The inhibition of the first is higher: 8.89% for the first, 0.02% for the second.

First: S=C(NCc1cccs1)NCC1CCCO1 (centres undefined)
Second: COC(=O)c1ccc(NC(=S)N2CCC(C(N)=O)CC2)cc1
The inhibition of the first is higher: -5.35% for the first, -11.5% for the second.

Going from `Cc1ccc(S(=O)(=O)N(C)CCCC(=O)Nc2ccc(C)cc2C)cc1` to `Cc1ccc(S(=O)(=O)N(C)CCCC(=O)Nc2cccc3ccccc23)cc1`, the inhibition rises from -2.08% to 2.47%.

Going from `Cc1ccc(N=Nc2ccc(O)c3ncccc23)cc1C` to `Cc1ccc(N=Nc2ccc(O)c3ncccc23)cc1`, the inhibition rises from -4.94% to -1.47%.

Compared with `Oc1ccc(N=Nc2ccccc2C(F)(F)F)c2cccnc12`, `Cc1ccccc1N=Nc1ccc(O)c2ncccc12` is lower in inhibition: 18.7% for the first, 11.8% for the second.

Compared with `CCOc1ccc(NC(=O)CN(C)C(=O)CSCc2c(C)noc2C)cc1OCC`, `Cc1sc2nc(SCC(=O)Nc3cccc(C(=O)O)c3)[nH]c(=O)c2c1C` is lower in inhibition: -3.36% for the first, -8.26% for the second.

First: COc1ccc(CC(=O)NNC2=Nc3cccc4cccc2c34)cc1OC
Second: COc1ccc(C=C2C(=O)c3ccccc3C2=O)cc1O
The inhibition of the first is lower: -25.3% for the first, 16.6% for the second.

Going from `O=C1c2ccccc2C(=O)N1CCc1nc2ccccc2c(=O)n1Cc1ccco1` to `CCN(CC)C(=O)c1nn(Cc2ccccc2)c(=O)c2ccccc12`, the inhibition falls from -1.09% to -5.91%.

Going from `O=C(Cc1ccc(N(CCCl)CCCl)cc1)NC(Cc1ccc(Cl)cc1)C(=O)O` (centres undefined) to `O=C(NC1(c2ccccc2)CC1)C1CCC(=O)N(Cc2ccc(Cl)cc2)C1` (centres undefined), the inhibition rises from -4.27% to 8.58%.

Compared with `CC(C(=O)NCC1(c2ccccc2)CCOCC1)N1CCOCC1` (centres undefined), `CCOC(=O)c1cnc(N2CCN(c3ccccc3)CC2)[nH]c1=O` is higher in inhibition: -3.8% for the first, -0.51% for the second.

First: CCCCCCN1C=C/C(=C\C=C(C#N)C#N)c2ccccc21
Second: C=CCN1C=CC(=CC=C(C#N)C#N)C=C1
The inhibition of the first is higher: 18.4% for the first, 4.22% for the second.

Going from `Cc1cc(C(=S)N2CCOCC2)c(C)n1-c1ccc(F)cc1` to `Cc1ccc(-n2c(C)cc(C(=S)N3CCOCC3)c2C)cc1C`, the inhibition rises from 1.72% to 12.2%.

Compared with `O=[N+]([O-])c1ccc(N/N=C2\CC3CC=CC23)cc1` (centres undefined), `O=[N+]([O-])c1ccccc1N/N=C1\CC2CC=CC12` (centres undefined) is higher in inhibition: -1.23% for the first, 21.6% for the second.

Going from `CC1C/C(=N\Nc2ccc(S(N)(=O)=O)cc2[N+](=O)[O-])CC(C)(C)C1` (centres undefined) to `CC1CCC/C(=N/Nc2ccc([N+](=O)[O-])cc2[N+](=O)[O-])C1` (centres undefined), the inhibition rises from 8.9% to 10.6%.

Going from `O=C(CN1CCN(S(=O)(=O)c2ccc(Br)cc2)CC1)N/N=C/c1cc([N+](=O)[O-])ccc1Cl` to `O=C(CSc1ccc(-c2ccccn2)nn1)c1ccc([N+](=O)[O-])cc1`, the inhibition rises from -0.7% to 27.3%.

First: O=C(Oc1cccc(F)c1)c1ccc2c(=O)n3c(nc2c1)CCC3
Second: CCn1c(C)nc2cc(C(=O)NN=Cc3ccccc3OC(F)F)ccc21
The inhibition of the first is higher: 3.05% for the first, -6.28% for the second.

Going from `N#CCO/N=C/C(=O)Nc1ccc(F)cc1F` to `CCc1ccc(C(=O)C(C)OC(=O)CNS(=O)(=O)c2ccc(C)cc2)cc1` (centres undefined), the inhibition rises from -11.8% to -0.69%.

First: O=C(O)c1ccc(Nc2nc(-c3ccccc3)nc3ccccc23)cc1
Second: O=C(O)c1ccccc1P(=O)(c1ccccc1)c1ccccc1
The inhibition of the first is lower: -15.2% for the first, 7.4% for the second.

Compared with `Cc1ccc2nc(-c3ccc(NC(=O)COC(=O)c4ccco4)cc3)sc2c1`, `O=C(NCc1ccco1)/C(=C/c1ccc([N+](=O)[O-])cc1)NC(=O)c1ccco1` is higher in inhibition: -4.32% for the first, -2.93% for the second.

Going from `COc1ccc(N(CC(=O)NC2CCCCC2)S(=O)(=O)c2cccnc2)cc1` to `CN(C(=O)c1ccc(NC(=O)Cc2cccc(NC(=O)C3CCCN(C(=O)C4CCCCC4)C3)c2)cc1)C1CCCC1` (centres undefined), the inhibition rises from -1.53% to -1.36%.

Compared with `CC(C)n1cnnc1SCC(=O)NC(=O)c1ccccc1`, `CCOC(=O)c1cnc(Cc2ccccc2)[nH]c1=O` is higher in inhibition: -13.7% for the first, -2.72% for the second.

First: O=C(c1cccc(N2C(=O)C3C4C=CC(C4)C3C2=O)c1)N1CCN(c2ccc(F)cc2)CC1 (centres undefined)
Second: O=C(CSc1ccc(-c2ccccn2)nn1)c1ccc(F)cc1
The inhibition of the first is higher: -2.51% for the first, -9.8% for the second.

First: O=C(O)c1ccccc1C(=O)O
Second: CCCN1CCC(=O)N(CCOc2ccccc2)CC1
The inhibition of the first is higher: 3.33% for the first, -8.48% for the second.

Compared with `Cc1ccc(CN2CCN(Cc3cn(C(C)C)c4ccccc34)CC2CCO)o1` (centres undefined), `CC(C)CN1CCC(=O)N(CCOc2ccccc2)CC1` is lower in inhibition: 14.6% for the first, 2.95% for the second.

Compared with `CCOC(=O)C1CCN(C(=O)CCNS(=O)(=O)c2cc(Br)cnc2N)CC1`, `CCOC(=O)C1=C(C)N=c2s/c(=C/c3cccc([N+](=O)[O-])c3O)c(=O)n2C1c1ccc(OC)cc1OC` (centres undefined) is higher in inhibition: -2.4% for the first, 22.2% for the second.

First: CCOC(=O)C1=C(C)N=c2s/c(=C/c3cccc([N+](=O)[O-])c3O)c(=O)n2C1c1cc(OC)c(OC)c(OC)c1 (centres undefined)
Second: COc1cc(C=C2C(=O)c3ccccc3C2=O)ccc1O
The inhibition of the first is higher: 20.1% for the first, -20.5% for the second.

Compared with `Cc1ccc(-n2c(O)c(C=NC3CCS(=O)(=O)C3)c3ccccc3c2=O)c(C)c1` (centres undefined), `Cc1onc(-c2ccc(Cl)cc2Cl)c1-c1csc(N/N=C/c2ccccc2)n1` is lower in inhibition: 9.46% for the first, -21.5% for the second.

Going from `c1ccc(CSc2ccc(-c3ccccn3)nn2)cc1` to `c1ccc(CSc2ccc(-c3cccnc3)nn2)nc1`, the inhibition falls from -2.51% to -9.97%.

First: Clc1ccc(-c2ccc(SCc3ccccn3)nn2)cc1
Second: c1cncc(CSc2ccc(-c3cccnc3)nn2)c1
The inhibition of the first is lower: 0.43% for the first, 0.64% for the second.

In the case of `CCOC(=O)C1=C(C)Nc2ncnn2C1c1ccc(N(C)C)cc1` (centres undefined), the inhibition was 6.88% and -12.7%.
